In PubChem BioAssay AID623868 (Vanderbilt High Throughput Screening Facility, 2012):
Out of some 2,100 compounds screened, about 760 (36%) were called active.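 Rule for the calls: active = thallium-flux fluorescence traces judged by eye to show enhanced or reduced glutamate response, manual score 1 or -1, so both directions (some results past the limit were not filed as active); inactive = the rest, including fluorescent or raised-baseline compounds.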 These entries were drawn from the full list.

assay: non-GIRK thallium flux modulation in mGlu8 cells, confirmation, counter-screen for GIRK activator project, cell-based, HEK-293 rmGlu8, no GIRK (AID 623868); details: thallium flux fluorescence, at 10 µM, actives lie on both sides, codes: 1 enhancer, -1 blocker, 0 none, thallium stimulus containing EC20 glutamate;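 note: extra codes mark interference with 3 for fluorescent and 4 for baseline rise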

Structure (SMILES)	manual score
Oc1ccccc1CNc1ccc(Br)cn1	0 (inactive)
O=C(Nc1ccc(Cl)cc1)NC1CCCCC1Cc1ccco1 (stereo unspecified)	0 (inactive)
CCCCCn1nc(-c2ccccc2)c2nc3ccccc3nc21	3 (inactive)
O=C(Nc1nnc(-c2ccc3c(c2)CCCC3)o1)C1COc2ccccc2O1 (stereo unspecified)	1 (active)
CC12CCC(C(=O)N3CCCc4ccccc43)(CC1=O)C2(C)C (stereo unspecified)	0 (inactive)
CCOC(=O)CSc1nc2ccc(Nc3nc(N4CCOCC4)nc(N4CCOCC4)n3)cc2s1	0 (inactive)
COc1ccc(/C=N/n2c(SC)nnc2-c2ccccc2)c(OC)c1OC	-1 (active)
O=C(COC(=O)C1CC2C=CC1C2)Nc1ccc2c(c1)OC(F)(F)O2 (stereo unspecified)	0 (inactive)
CCOc1ccc(-c2nnc(NC(=O)CCCOc3cccc(C)c3)o2)cc1	0 (inactive)
CN(C)c1ccc(/C=N\NC(=S)SCN2C(=O)C3CCC(C)(C2=O)C3(C)C)cc1 (stereo unspecified)	0.5 (inactive)
Cc1noc(C)c1CSc1nc2ccccc2c(=O)n1-c1ccc(F)cc1F	0 (inactive)
Cc1ccc(C(=O)N/N=C(/CC(=O)c2cccs2)C(F)(F)F)cc1	1 (active)
CCCn1c(C)cc(/C=C(\C#N)C(=O)OCC(=O)Nc2cccc(OC)c2)c1C	0 (inactive)
CCc1nc(N2CCOCC2)c(C#N)c2c1CCCC2	0 (inactive)
CC1CSc2ccccc2NC1=S (stereo unspecified)	0 (inactive)
Cc1ccc(C(=O)NC2(C(F)(F)F)N=C3SCCN3C2=O)cc1 (stereo unspecified)	0 (inactive)

Structure (SMILES)	manual score
CN1CCN(S(=O)(=O)c2cccc(S(=O)(=O)c3cccc(S(=O)(=O)N4CCN(C)CC4)c3)c2)CC1	0 (inactive)
CC(Oc1ccc2ccccc2c1)C(=O)NNC(=S)NC(=O)c1ccco1 (stereo unspecified)	1 (active)
CCOC(=O)c1ccccc1NC(=O)CSc1nnc(Cc2cccn2C)n1-c1ccc(C)cc1	-1 (active)
Cc1cc(C)c2oc(-c3ccc(C)c(NC(=S)NC(=O)c4cccs4)c3)nc2c1	1 (active)
CCS(=O)(=O)Nc1ccc(-c2nnc(SCC(=O)c3ccc(NC(C)=O)c(OC)c3)o2)cc1	0 (inactive)
Cc1ccc2cccc(NC(=S)NC(=O)c3ccnn3C)c2n1	0 (inactive)
O=C(c1ccc(COc2c(F)c(F)c(F)c(F)c2F)o1)N1CCN(Cc2ccc3c(c2)OCO3)CC1	0 (inactive)
CCOC(=O)CN(C(=O)CSc1nnc(Cc2ccccc2)n1-c1ccc(C)cc1)c1ccccc1	0 (inactive)
CCCn1nnnc1NC(=O)c1ccc2ccccc2c1	1 (active)
C/C(=N\NC(=S)Nc1ccc(F)cc1)c1ccc2c(c1)OCCO2	1 (active)
CCCCNC(=S)NC(=O)c1ccc(Cl)cc1Cl	1 (active)
O=C(N/N=C/c1ccc(Sc2ccccn2)o1)c1cc2ccccc2cc1O	1 (active)
Cc1nc(C)c(C(=O)Nc2ccc(Oc3ccccc3)cc2)o1	0 (inactive)
CC(C)CNC(=S)NNC(=O)c1csc2c1CCC(C)C2 (stereo unspecified)	0 (inactive)
CCC(C)NC(=O)CN1C(=O)CC(C)(C)S(=O)(=O)c2ccccc21 (stereo unspecified)	0 (inactive)
